KinaseGlo FLuc: Counterscreen for Luciferase (Kinase-Glo TM) Inhibition; Kinase-Glo luciferase, ATP luminescence, 8 min; Potency, µM (series often up to 38.3 µM), without a hit: top-dose activity change, negative = inhibition, actives largely listed as inhibitors; 200,000 compounds, 0.28% hits; AID 1379, 2008; further: nearly all actives have a fitted effect of over 60% in size
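Compounds were added to a substrate mix at pH 7.2 (50 mM imidazole, 10 uM ATP, within the enzyme's linear range), followed by Kinase-Glo detection reagent; luminescence was measured after 8 minutes at ambient temperature.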
Gal4-VP16 FLuc: VP16 counterscreen qHTS for inhibitors of ROR gamma transcriptional activity; Drosophila S2 Gal4-VP16 UAS-luciferase, luminescence, 20 h; Potency, µM (doses to about 53.6 µM), inactives show top-dose activity, negative = inhibition, most hits filed as inhibitors; 310,000 compounds, 3.5% hits;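 further: Gal4-VP16 expression switched on by copper sulfate through the metallothionein promoter; nearly all actives have a fitted effect of over 50% in size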
RORg inh: qHTS for inhibitors of ROR gamma transcriptional activity; Potency, µM (top dose mostly 53.6 µM), for the others: top-dose activity change, negative = inhibition, actives largely listed as inhibitors; Drosophila S2 Gal4-RORgamma UAS-luciferase reporter, 20 h; 310,000 compounds, 5.4% hits; Nuclear receptor ROR-gamma (Mus musculus), P51450; further: nearly all actives have a fitted effect of over 60% in size
Target sequence (P51450 whole entry, looked up, the tested form may be a part): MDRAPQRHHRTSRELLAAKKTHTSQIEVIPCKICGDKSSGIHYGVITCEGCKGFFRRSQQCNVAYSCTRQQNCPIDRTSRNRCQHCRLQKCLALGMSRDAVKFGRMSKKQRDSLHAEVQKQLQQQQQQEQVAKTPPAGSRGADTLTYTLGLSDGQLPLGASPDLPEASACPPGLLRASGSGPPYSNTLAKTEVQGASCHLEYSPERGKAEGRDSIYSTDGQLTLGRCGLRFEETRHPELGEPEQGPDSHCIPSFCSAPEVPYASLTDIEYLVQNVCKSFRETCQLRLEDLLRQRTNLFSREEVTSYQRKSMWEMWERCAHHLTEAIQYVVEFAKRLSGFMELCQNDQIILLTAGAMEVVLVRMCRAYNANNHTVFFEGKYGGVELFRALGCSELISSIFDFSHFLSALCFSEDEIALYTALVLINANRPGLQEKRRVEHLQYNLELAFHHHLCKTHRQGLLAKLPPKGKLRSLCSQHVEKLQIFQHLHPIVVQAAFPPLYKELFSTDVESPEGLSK
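Stable Schneider cell line, Gal4 DNA-binding domain fused to ROR gamma, UAS-luciferase. Cmpd 1 hr RT → CuSO4 700 uM final → 20 hr RT → luciferase reagent 10 min → luminescence.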
Starred values were filed as active, the others as inactive; [ ] = remark or other dose. Only some compounds are listed: those with a hit (about 6.2% of all), similar ones and a draw of the others. The call rests on the fitted dose curve; in most records, active means well fitted curve in the direction sought with a large enough effect; inconclusive means small, poorly fitted or top-dose-only effect, or another doubt; inactive means no such curve, though single readings can be large; an effect the other way counts as inactive or inconclusive. On the % scale 0 is the no-effect control and ±100 the full control effect; potency means the concentration at half of the fitted maximal effect.

`CCN1C(=O)[C@H]2[C@H]3[C@H](O)[C@H](O)C/C(=N/OCC[C@H]4C=C[C@H](OC(C)=O)[C@@H](COC(C)=O)O4)[C@@H]3CC[C@@H]2C1=O` gave Gal4-VP16 FLuc 6%[10 µM] and RORg inh -17%[10 µM].
For COc1ccc(-n2c(C)cc(/C=C3\C(=O)NN(c4ccccc4)C3=O)c2C)cc1 the results were KinaseGlo FLuc 0%, Gal4-VP16 FLuc -20% and RORg inh -39%.
Screening CCc1nc2nc(C)c(NS(=O)(=O)c3ccc(C)c(C)c3)c(=O)n2[nH]1 returned Gal4-VP16 FLuc 0% and RORg inh -1%.
`Cn1ncc(SCc2ccccc2)c(Cl)c1=O` gave Gal4-VP16 FLuc 16µM* and RORg inh inconclusive.
For CC1(C)CC2CC(C)(CN2S(=O)(=O)c2ccc(C(=O)Nc3cccc(S(=O)(=O)N4CCOCC4)c3)cc2)C1 (stereo not given) the results were KinaseGlo FLuc -4%, Gal4-VP16 FLuc 0.5µM* and RORg inh inconclusive.
For C=CCN1C(=O)C(O)=C(C(C)=O)C1c1ccccc1F (stereo not given) the results were KinaseGlo FLuc 2%, Gal4-VP16 FLuc 5% and RORg inh -29%.
For C=CCn1c(NC(=O)c2ccc(C)cc2)nc2ccccc21 the results were Gal4-VP16 FLuc 0.79µM* and RORg inh 0.4µM*.
COc1ccc(C(=O)OC(C)C(=O)NC(C)CCc2ccccc2)c(OC)c1 (stereo not given) was read as Gal4-VP16 FLuc 2% and RORg inh 28%.
`Cc1ccc(NC(=O)c2cc(NC(=O)c3ccco3)ccc2N2CCOCC2)cc1` gave KinaseGlo FLuc 0%, Gal4-VP16 FLuc -12% and RORg inh -37%.
For O=C(Nc1ncnc2sc3c(c12)CCCCC3)c1ccc(F)cc1 the results were KinaseGlo FLuc 1%, Gal4-VP16 FLuc 13µM* and RORg inh 7.1µM*.
`COc1cc(OC)c(-c2sc(Nc3ccccc3)n[n+]2-c2ccc(F)cc2)cc1OC` gave Gal4-VP16 FLuc -2% and RORg inh -3%.
Screening CCCCC/C=N\NC(=O)Cc1ccc([N+](=O)[O-])cc1 returned KinaseGlo FLuc 2%, Gal4-VP16 FLuc inconclusive and RORg inh inconclusive.
For CC1C/C(=N/N2C(=O)CSC2=S)CC(C)(C)C1 (stereo not given) the results were KinaseGlo FLuc -3%, Gal4-VP16 FLuc -8% and RORg inh 10µM*.
For CCCCNC(=S)Nc1ccc(OC)nc1 the results were KinaseGlo FLuc 4%, Gal4-VP16 FLuc -2% and RORg inh 10µM*.
For C/C(N)=C(/C#N)C(=O)COC(=O)C1CCC(C(C)(C)C)CC1 (stereo not given) the results were KinaseGlo FLuc -3%, Gal4-VP16 FLuc inconclusive and RORg inh -2%.
CC(=O)c1cccc(NC(=O)c2noc3c2CCc2ccccc2-3)c1 was read as KinaseGlo FLuc -1%, Gal4-VP16 FLuc 2.2µM* and RORg inh 0.71µM*.
Screening C[C@H](NC(=O)c1nc[nH]c1C(=O)N[C@@H](CCCCNC(=O)OC(C)(C)C)C(=O)OC(C)(C)C)C(=O)OCc1ccccc1 returned Gal4-VP16 FLuc inconclusive and RORg inh -20%.
For C[C@H](NC(=O)c1[nH]cnc1C(=O)Nc1ccccc1)C(=O)OC(C)(C)C the results were Gal4-VP16 FLuc 11µM* and RORg inh 2.8µM*.
For CC(=O)C1=C(C)NC(SCC(=O)c2ccc(F)cc2)=C(C#N)C1c1ccco1 (stereo not given) the results were KinaseGlo FLuc -3%, Gal4-VP16 FLuc 4% and RORg inh 17%.
Screening O=C(/C=C/c1cccc([N+](=O)[O-])c1)n1cnc2ccccc21 returned KinaseGlo FLuc 3%, Gal4-VP16 FLuc -7% and RORg inh 11µM*.
Screening Cc1ccc(S(=O)(=O)N(CC(=O)N2CCC(C)CC2)c2cccc(C)c2)cc1 returned KinaseGlo FLuc 0%, Gal4-VP16 FLuc -1% and RORg inh -17%.
For CCN(CCn1cccn1)Cc1nc(Cc2cccc(F)c2)no1 the results were KinaseGlo FLuc 1%, Gal4-VP16 FLuc -14% and RORg inh 1%.
Screening N#C/C(=C(/O)COC(=O)CSc1ccc2ccccc2c1)c1nc2ccccc2[nH]1 returned KinaseGlo FLuc 0%, Gal4-VP16 FLuc 14µM* and RORg inh 7.1µM*.
For Cc1ccc(NC2CC(=O)N(CCc3ccccc3)C2=O)cc1 (stereo not given) the results were KinaseGlo FLuc -3%, Gal4-VP16 FLuc -11% and RORg inh 4µM*.
Screening CC(=O)Nc1ccccc1-c1nc2ccc(C(=O)N3CCN(c4cc(C)ccc4C)CC3)cc2[nH]c1=O returned KinaseGlo FLuc 0%, Gal4-VP16 FLuc 3% and RORg inh 11%.
For CC(C)(C)c1ccc(C(=O)Nc2ccc(C=C(C#N)C#N)cc2)cc1 the results were KinaseGlo FLuc 2%, Gal4-VP16 FLuc 5.6µM* and RORg inh 5µM*.
CC(C)C[C@H](NC(=O)N1CCCCCC1)C(=O)N[C@H](Cc1cn(C)c2ccccc12)C(=O)N[C@H](Cc1ccccn1)C(=O)O was read as KinaseGlo FLuc -2%, Gal4-VP16 FLuc 2% and RORg inh -19%.
COC(=O)N/N=C\c1ccc(OC/C=C/c2ccccc2)c(OC)c1 was read as Gal4-VP16 FLuc -10% and RORg inh 17%.
For CCCC(=O)Nc1ccc(C(=O)NNC(=O)c2cccc([N+](=O)[O-])c2)cc1 the results were KinaseGlo FLuc 2%, Gal4-VP16 FLuc -5% and RORg inh -9%.
CC[C@H](C)[C@@H](NC(=O)O[C@@H]1C(=O)c2ccc(OC)cc2O[C@H]1c1ccc2c(c1)OCO2)C(=O)OC was read as KinaseGlo FLuc -1%, Gal4-VP16 FLuc 4% and RORg inh 31%.
`CCOc1ccc(NC(=S)Nc2ccc(OCC)cc2)cc1` gave KinaseGlo FLuc -1%, Gal4-VP16 FLuc -30% and RORg inh 10µM*.
For COCc1ccc(CN2CCC(C(=O)Nc3cccc(-c4cscn4)c3)CC2)o1 the results were Gal4-VP16 FLuc inconclusive and RORg inh -35%.
Screening Cc1ccccc1-c1nc(Nc2ccncc2)c2ccccc2n1 returned Gal4-VP16 FLuc -20% and RORg inh 7.1µM*.
`Cc1cnc(CNC(=O)CC2C(=O)NCCN2Cc2cccc(F)c2F)cn1` (stereo not given) gave Gal4-VP16 FLuc -3% and RORg inh -16%.
Screening COc1ccc([C@]23Cc4cc(OC)c(OC)cc4C(O2)C2=C(CCCC2=O)O3)cc1 returned Gal4-VP16 FLuc -1%[10 µM] and RORg inh 7%[10 µM].
For O=C(CC(C(=O)O)c1cccc(Cl)c1)c1ccccc1 (stereo not given) the results were Gal4-VP16 FLuc 1% and RORg inh 13%.
`O=C(Nc1ccc(F)cc1F)c1cc2ccccc2oc1=O` gave Gal4-VP16 FLuc 2% and RORg inh 0%.
For Cc1nc(N/N=C/c2ccc(Br)cc2)cc(N2CCOCC2)n1 the results were Gal4-VP16 FLuc -6% and RORg inh inconclusive.
Screening O=C(O)c1ccc(S(=O)(=O)N(Cc2ccccc2)C2CCCCC2)cc1 returned Gal4-VP16 FLuc 8% and RORg inh -5%.
O=C(NC(=S)NCc1cccnc1)c1ccccc1F was read as Gal4-VP16 FLuc 5% and RORg inh -27%.
Cc1cc(NC(=O)CSc2nnc(C)c(=O)n2N)no1 was read as KinaseGlo FLuc 0%, Gal4-VP16 FLuc -1% and RORg inh -5%.
